Rows were chosen to be rich in hits. Some 3.6% of all compounds tested hit in one or more screens of this group.
CF NFkB block: inhibitors of cystic fibrosis induced NF-kB; KKLEB NF-kB-GFP reporter, PAF-induced, GFP fluorescence overnight; hit rate 0.86% among 360,000; inhibition, % at 5 µM;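 active means at least 50% inhibition at 5 µM, scaled per plate between neutral and stimulator controls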;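 further: PAF is a Pseudomonas aeruginosa culture filtrate used as stimulus; plate controls were PAF-stimulated DMSO wells for no effect and unstimulated DMSO wells for full effect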
HSP90 refold inh: inhibitors of HSP90 luciferase refolding in rabbit reticulocyte lysate; luciferase refolding luminescence, 3 h; inhibition, % at 5.6 µM; hit rate 0.91% among 290,000; AID 1789;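 active means inhibition above the screen-wide mean plus 3 SD, computed separately per campaign, cut at about 16% in these data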;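 further: 0% = DMSO wells and 100% = 60 µM geldanamycin wells; inhibitors lower the luminescence because luciferase stays unfolded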
Mdm2-MdmX inh: human Mdm2/MdmX binding inhibition; SaOS-2 split-luciferase Mdm2/MdmX complementation, luminescence; inhibition, % at 8 µM; hit rate 3% among 330,000; AID 485346;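 active means inhibition of at least 50% at 8 µM in the primary screen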
Peg3 promoter: inhibitors of Peg3 promoter; HeLa PEG-Prom luciferase reporter, luminescence, overnight; inhibition, % at 20 µM; hit rate 1.7% among 360,000; AID 588405;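 active means inhibition of at least 50% at 20 µM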
KKLEB cytotox: CF airway cell cytotoxicity counter-screen. KKLEB CF airway cells viability, ATPlite luminescence, overnight; hits give low values; cells stimulated with P. aeruginosa culture filtrate. activity change (cytotoxicity), % at 5 µM. hit rate 0.36% among 360,000;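 active means corrected activity change at or below -50% at 5 µM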
LGR2 antag: blocks bursicon-induced cAMP signaling via Drosophila LGR2 | inhibition, % at 9.99 µM | HEK293 LGR2, CRE-luciferase, bursicon-stimulated, 4 h | hit rate 0.35% among 380,000;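 active means drop in luminescence signal, shown as inhibition above about 50% in the replicate tests, limit read from the data, passing the limit was not always enough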;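 further: agonist challenge used bursicon conditioned medium at about half maximal strength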
Mdm2-MdmX conf: human Mdm2/MdmX binding inhibition, confirmed. hit rate 55% among 10,000. luminescent assay. shares compounds with Mdm2-MdmX inh. inhibition, % at 8 µM; in the data active means inhibition above about 40%
FLuc counter: inhibits full-length luciferase, flagging false Mdm2/MdmX hits. shares compounds with Mdm2-MdmX inh. SaOS-2 full-length luciferase counterscreen, luminescence. inhibition, % at 8 µM. hit rate 77% among 6,200. AID 504607;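 active means mean inhibition at 8 µM reaching about 37%, which flags the compound as non-specific, limit read from the data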;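 further: p53-null SaOS-2 cells with luciferase driven by a doxycycline-inducible promoter; compound on cells about two nights before reading with doxycycline added after day one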
Starred values were filed as active, the others as inactive; . = no result given; ! = a repeat was not active.

SMILES	CF NFkB block	HSP90 refold inh	Mdm2-MdmX inh	Peg3 promoter	KKLEB cytotox	LGR2 antag	Mdm2-MdmX conf	FLuc counter
C[C@H]1CN([C@@H](C)CO)C(=O)c2cc(NS(=O)(=O)c3ccc(F)cc3)ccc2O[C@H]1CN(C)Cc1ccccc1	.	.	.	.	.	-24	.	.
O=c1[nH]c(Nc2ccccc2)cc2cc(Br)ccc12	-19	.	5	-8	-14	-16	.	.
COc1ccc(-c2cc3ccccc3cn2)cc1	-22	.	-176	-207	-12	18	.	.
COCCn1c(SCC(=O)Nc2cccc(F)c2)nc2c([nH]c3ccccc32)c1=O	18	2	88*	35	-14	1	66*	47*
CCN1CC(=O)N2[C@H](C1)[C@H](c1ccc(Br)cc1)[C@@H]2CO	.	.	.	.	.	4	.	.
O=C(COc1ccc(Br)cc1Cl)NC(=O)Nc1ccc2c(c1)OCCO2	16	2	53*	-136	-4	-57	5	.
C[C@@H]1CN([C@@H](C)CO)C(=O)c2c(c3ccccc3n2C)-c2ccccc2CO[C@H]1CN(C)C(=O)[C@H]1CCCN1C	.	.	.	.	.	6	.	.
O=C([C@H]1[C@H](CO)[C@H]2Cn3c(ccc(-c4ccccc4)c3=O)[C@H]2N1Cc1cocn1)N1CCCCC1	.	.	.	.	.	-6	.	.
O=c1[nH]c(=O)n(Cc2ccco2)c2c1C(C(F)(F)F)(C(F)(F)F)N=C(C1CCCCC1)N2	-3	0	5	15	3	.	.	.
C[C@H](CO)N1C[C@H](C)[C@H](CN(C)Cc2ccc(C(=O)O)cc2)Oc2c(NC(=O)C3CC3)cccc2C1=O	.	.	.	.	.	3	.	.
O=C(c1ccc2c(c1)N(Cc1cccc(Cl)c1)C(=O)c1ccccc1S2(=O)=O)N1CCN(c2ccccn2)CC1	33	3	65*	19	-34	-17	20	.
COc1ccc(S(=O)(=O)Nc2cccc3ccc(O)cc23)cc1	13	.	60*	49	-9	11	57*	52*
O=C(NNC(=O)c1cc2cc3ccccc3nc2s1)c1ccc(F)cc1	-4	-4	22	1	8	.	.	.
O=C(Nc1ccccc1)Nc1ccc(Cl)c([N+](=O)[O-])c1	12	-3	80*	-81	14	-14	50*	43*
C[C@@H]1CN([C@H](C)CO)C(=O)c2cc(/C=C/c3ccccc3)cnc2O[C@H]1CN(C)Cc1cccnc1	.	.	.	.	.	7	.	.
COc1ccc(S(=O)(=O)N(C)C[C@H]2Oc3ccc(NC(=O)Nc4c(C)noc4C)cc3CC(=O)N([C@H](C)CO)C[C@@H]2C)cc1	.	.	.	.	.	-19	.	.
CC(C)CN(Cc1cc(=O)oc2cc(-c3ccccc3)c(O)cc12)CC(C)C	11	-1	80*	27	-6	-7	-5	.
CC(C)C[C@H]1CN=C(Nc2ccccc2)N1CCCC1CCCCC1	12	5	50*	33	3	10	24	.
Cc1nnc(N2CCCC(C(=O)NCc3ccc(OC(C)C)cc3)C2)c2nn(-c3ccccc3)c(C)c12 (stereo unspecified)	2	-2	52*	47	3	4	3	.
COc1cccc(NC(=O)c2cc3c(=O)n4ccccc4nc3n(CC(C)C)c2=N)c1	-13	4	74*	-8	10	.	68*	41*
NC(=S)n1[nH]c(-c2ccc([N+](=O)[O-])cc2)c(N=Nc2ccc(O)cc2)c1=O	-111	7	41	-1	-11	.	.	.
COc1cc2ccccc2cc1C(=O)O	-18	1	11	6	-7	.	.	.
N/C(=N\OC(=O)c1ccc(Cl)c([N+](=O)[O-])c1)c1ccccn1	-16	6	67*	42	-10	7	46*	91*
CCn1c(SCC(=O)N2CCN(c3ccccc3)CC2)nc2c([nH]c3ccccc32)c1=O	-1	6	58*	31	-29	10	28	86*
CCN1CCN(Cc2ccc(NC(=O)c3cc(NC(=O)c4cnnc5ccccc45)cc(OC)c3)cc2C(F)(F)F)CC1	34	.	52*	100*!	-12	-2	26	.
COc1ccc(/C=N/Nc2ncnc3c2[nH]c2ccc(C)cc23)c(OC)c1OC	9	-2	77*	73*	-7	.	53*	10
Cn1c(N/N=C/c2cc3ccccc3nc2Cl)nc2ccccc21	-21	3	-107	-212	-46	33	.	.

Screening results from PubChem BioAssay.
